High-throughput results deposited in PubChem BioAssay by National Center for Advancing Translational Sciences (NCATS).
Only a selection was taken, and hits are over-represented in it overall.
Shiga inhibitor: blocks Shiga toxin action in Vero cells; inhibition, % at 38.7 µM; hit rate 9.2% among 290,000; Vero cells, Shiga toxin protein synthesis inhibition reporter; in the data active = inhibition mostly above about 28%, no sharp cut-off; inactive = mostly below about 43%
AmpC inh no detg: AmpC beta-lactamase inhibition without detergent; AmpC nitrocefin hydrolysis, absorbance 480 nm, 0.0001% Triton; Potency, µM (titrated, usually from 57.1 µM), usual class: inhibitors; hit rate 0.52% among 330,000; note: nearly all actives have a fitted effect of over 20% in size
Target sequence (P00811 whole entry, looked up): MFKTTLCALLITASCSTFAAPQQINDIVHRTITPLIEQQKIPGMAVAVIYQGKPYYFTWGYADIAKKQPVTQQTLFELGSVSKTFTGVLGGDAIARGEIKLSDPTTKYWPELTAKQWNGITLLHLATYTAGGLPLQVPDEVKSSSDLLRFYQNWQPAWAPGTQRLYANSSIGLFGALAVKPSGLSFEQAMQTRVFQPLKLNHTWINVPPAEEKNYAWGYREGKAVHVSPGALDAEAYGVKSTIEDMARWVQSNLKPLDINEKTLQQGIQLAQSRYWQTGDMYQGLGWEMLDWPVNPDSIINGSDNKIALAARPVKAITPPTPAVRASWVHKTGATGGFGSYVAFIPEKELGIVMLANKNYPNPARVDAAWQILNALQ
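20 mM phosphate pH 7.0 + 0.01% (detergent screen) or 0.0001% Triton X-100; 5.3 nM AmpC reagent; cpd preinc 15 min RT; nitrocefin (800 uM stock) to start; A480 q20 s × 4 min; Activity was normalised to no-enzyme and no-compound control wells.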
AMA1 RON2 block: inhibitors of Plasmodium falciparum AMA1-RON2 interaction; hit rate 0.2% among 360,000; AID 720542; Potency, µM (highest dose often 58.2 µM), usual class: inhibitors; AlphaScreen AMA1-biotinylated RON2 peptide binding; note: nearly all actives have a fitted effect of over 45% in size
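AMA1 (3D7) with his tag at 25 nM final met compounds first, then biotinylated RON2 peptide at 25 nM; detection used donor plus acceptor beads, 10 µg/mL apiece, read by AlphaScreen after 30 min at room temperature.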
Cycloheximide cs: counter-screen hit for Shiga toxin inhibitors, cycloheximide; max response, %; hit rate 12% among 300,000; AID 2314; cell reporter, cycloheximide protein synthesis inhibition counterscreen; in the data active = max response mostly above about 13%, no sharp cut-off; inactive = mostly below about 14%; note: read at 38.3 µM for the half of the compounds with a filed dose
AmpC detergent: AmpC beta-lactamase inhibition with detergent present; P00811; AmpC hydrolysis of nitrocefin, absorbance 480 nm, 0.01% Triton; Potency, µM (highest dose often 114 µM), usual class: inhibitors; hit rate 0.041% among 370,000; AID 485294; note: nearly all actives have a fitted effect of over 25% in size
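20 mM phosphate pH 7.0 + 0.01% (detergent screen) or 0.0001% Triton X-100; 5.3 nM AmpC reagent; cpd preinc 15 min RT; nitrocefin (800 uM stock) to start; A480 q20 s × 4 min; Activity was normalised to no-enzyme and no-compound control wells.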
SARS PLpro yeast: SARS-CoV PLP inhibition in yeast; S. cerevisiae expressing SARS-CoV PLpro, growth rescue; Potency, µM (top dose mostly 32.9 µM), most hits filed as activators; hit rate 0.19% among 330,000; AID 485353; calls by dose curve; note: nearly all actives have a fitted effect of over 55% in size
A number is an active result; 0 = inactive; ? = inconclusive; - = no result given; [ ] = another dose, or the depositor's remark. Unless noted, calls come from the whole dose curve; as a rule, active = well fitted curve in the direction sought with a large enough effect; inconclusive = small, poorly fitted or top-dose-only effect, or another doubt; inactive = no such curve, though single readings can be large; an effect the other way counts as inactive or inconclusive.

SMILES | Shiga inhibitor | AmpC inh no detg | AMA1 RON2 block | Cycloheximide cs | AmpC detergent | SARS PLpro yeast
Cc1ccc(C2CC(c3ccc(Cl)cc3)n3nc(N)nc3N2)cc1 (centres undefined) | 0 | 0 | 0 | 0 | ? | 0
Fc1ccc(-c2nnsc2Sc2ccccn2)cc1 | 67 | 0 | 0 | 34 | 0 | 0
COc1ccc(C(CC(=O)N2CCCCC2)NC(=O)C(F)(F)F)cc1 (centres undefined) | 0 | 0 | 0 | 0 | ? | 0
CC(=O)Nc1ccc(N=Nc2c(C)[nH]n(C(N)=S)c2=O)cc1 | 87.8 | 0 | 0 | 33.8 | 0 | 0
Cn1c(SCC(=O)Nc2ccc(F)cc2)nnc1-c1cccnc1 | 0 | 32µM | 0 | 0 | ? | 0
Cc1ccc(-c2nc3ccc([N+](=O)[O-])cc3[nH]2)cc1 | 124 | 0 | 0 | 16 | 0 | 0
COc1ccc(-n2nc(C(=O)NCC(=O)N3CCOCC3)c3ccccc3c2=O)c(OC)c1 | 0 | 0 | 0 | 0 | 0 | 0
CC(c1ccco1)N(C(=O)c1ccc(C(F)(F)F)cc1)c1ccccn1 (centres undefined) | 0 | 0 | 0 | 0 | 0 | 0
CC(=NC1CCCCC1)C1=C(O)c2ccccc2C1=O | 0 | 0 | 0 | 46 | 0 | 0
Cc1ccccc1C(=O)O/N=C(\N)c1ccncc1 | 53.2 | 0 | 0 | 61.3 | ? | 0
CCOc1ccc2nc(NC(=O)C3(C)CC3(Br)Br)sc2c1 (centres undefined) | - | - | 0 | - | - | -
CCc1ccc(NC(=O)Nc2cccc(OC)c2)cc1 | 105.2 | 0 | 0 | 25.9 | 0 | 0
CN(C)/C=C/C(=O)c1ccc(Cl)cc1 | 0 | 0 | 0 | 0 | 0 | 0
Cc1cc(C(=O)COC(=O)c2ccccc2O)c(C)n1Cc1cccs1 | 0 | 0 | 0 | 0 | ? | 0
[O-][n+]1c2c(c3c4non(O)c4ccc31)CCCC2 | 0 | 10µM | 0 | 0 | 0 | 0
CCn1c2ccccc2c2cc(C3C(C#N)=C(N)OC4=C3C(=O)CC(C)(C)C4)ccc21 (centres undefined) | 0 | 0 | - | 0 | ? | 0
O=C(NNc1nc2c(F)cccc2s1)c1ccccc1 | 0 | 0 | 0 | 0 | 0 | 0
CCOc1ccc2nc(NC(=O)c3cnccn3)sc2c1 | 62 | 0 | 0 | 32 | 0 | 0
Cc1ccc(OCCCn2c(CO)nc3ccccc32)cc1 | 67.0 | 0 | 0 | 18.4 | ? | 0
Cc1sc2nc3ccc(N4CCCCC4)nn3c(=O)c2c1C | 67.7 | 0 | 0 | 30.3 | 0 | 0
CC1(C(=O)OCC(=O)c2c[nH]c3ccccc23)CC1(Cl)Cl (centres undefined) | 85 | 0 | 0 | 53 | 0 | 0
Cc1[nH]c2ccccc2c1/C=C/c1nc2ccccc2c(=O)[nH]1 | 84 | 0 | 0 | 53 | 0 | 0
CCC(=O)Nc1cccc(NC(=O)c2ccc(Br)cc2)c1 | 0 | 0 | 0 | 13.6 | 0 | 0
Cc1ccnc(NC(=O)CCC(=O)N(CC(=O)NCc2ccc(F)cc2)Cc2ccco2)c1 | 0 | 0 | 0 | 0 | 0 | 0
CCCN(CC1CC1)C(=O)CCc1nnc(C(OC)c2ccccc2)o1 (centres undefined) | 46.4 | 0 | 0 | 0 | 0 | 0
SMILES | Shiga inhibitor | AmpC inh no detg | AMA1 RON2 block | Cycloheximide cs | AmpC detergent | SARS PLpro yeast
COc1ccc(CNc2nc(NCc3ccc(OC)cc3)n(C(=O)c3ccccc3[N+](=O)[O-])n2)cc1 | 75 | 0 | 0 | 26 | 0 | 0
Cc1ccc(C(=O)NC2CCCCCC2)cc1S(=O)(=O)N1CCOCC1 | 0 | 0 | 0 | 28.0 | 0 | 0
O=C(O)CCc1ccc(-c2cccs2)o1 | 0 | 0 | 0 | 0 | 0 | 0
O=C(CSc1ccc2ccccc2c1Br)Nc1cccc(S(=O)(=O)NC2=NCCCCC2)c1 | 0 | 7.1µM | 0 | 0 | 0 | 0
O=C(Cn1c(-c2cccs2)cc2cc(F)ccc21)N1CCN(c2ccccc2)CC1 | - | - | - | - | 0 | -
CC(=O)c1ccc(OCC(=O)Nc2ccc3c(c2)CCC3)cc1 | 0 | 0 | 0 | 20 | 0 | 0
COc1cccc(C=O)c1OCCCOc1cccc2cccnc12 | 66.0 | 0 | 0 | 38.3 | 0 | 0
CCC(=O)N=c1sc2c(OC)ccc(OC)c2n1C | - | - | 0 | - | - | -
COc1ccccc1Nc1nc(-c2sc(N)nc2C)cs1 | 0 | 0 | 0 | 14 | 0 | 0
O=C(CNC(=O)c1cccs1)N/N=C/c1c(F)cccc1Cl | 37 | 0 | 0 | 16 | 0 | 0
Cc1nc2ccccc2c(=O)n1-c1ccc(Br)cn1 | 55 | 0 | 0 | 27 | 0 | 0
COC(=O)c1c(C)oc(C)c1S(=O)(=O)N1CCCCC1 | 0 | 0 | 0 | 0 | 0 | 0
CN(CCOc1ccc(C=C2C(=O)NC(=O)NC2=O)cc1)c1ccccn1 | 0 | 0 | 0 | 27 | 0 | 0
Cc1cc(OCc2nc(-c3ccc(NC(=O)c4cccnc4)cc3)no2)ccc1Cl | 0 | 0 | 0 | 0 | 0 | 0
Cc1ccc(NC(=O)N2C(=O)C3(OCCO3)c3ccccc32)cc1 | 92.9 | 0 | 0 | 43.5 | 0 | 0
Cc1ccccc1NC(=O)CC(NCc1cccnc1)C(=O)O (centres undefined) | - | - | - | - | 0 | -
Cc1ccc(CNC(=O)c2ccc3c(c2)CCN3S(=O)(=O)c2ccccc2)cc1 | - | - | - | - | 0 | -
O=C(CCc1ccccc1)Nc1ccc(NC(=O)c2ccco2)nc1 | 0 | 0 | 0 | 22.3 | 0 | 0
Cc1ccccc1OCc1nnc(SCC(=O)NCc2ccco2)n1C | 0 | 0 | 0 | 0 | 0 | 0
O=C(Nc1nnc(C2CCCCC2)s1)c1ccco1 | 80 | 0 | 0 | 34 | 0 | 0
Cc1ccc(OCC(=O)Nc2ccc(Cl)cc2)c([N+](=O)[O-])n1 | - | 0 | 0 | - | 0 | 0
O=C(Nc1ccc(OCc2ccccc2)cc1)c1cccnc1 | 41 | 0 | 0 | 20 | 0 | 0
NC(=O)c1cc2cc([N+](=O)[O-])ccc2oc1=O | 0 | 0 | 0 | 0 | 0 | 0
CCc1ccc(C(=O)Nc2cc(C)on2)o1 | 88.6 | 0 | 0 | 0 | 0 | 0
CC(C)c1nnc(NC(=O)c2cc3ccccc3o2)s1 | 110.5 | 0 | 0 | 32.9 | ? | 0
SMILES | Shiga inhibitor | AmpC inh no detg | AMA1 RON2 block | Cycloheximide cs | AmpC detergent | SARS PLpro yeast
N#C/C(=C(/O)COC(=O)CSc1ccc(Cl)cc1)c1nc2ccccc2[nH]1 | 0 | 0 | 0 | 0 | 0 | 0
O=C(Nc1ccc(NC(=O)c2ccc3c(c2)OCCO3)cc1)c1ccccc1 | 0 | 0 | 0 | 0 | 0 | 0
COc1nc(-c2ccc(C)cc2)ccc1-c1noc(-c2ccco2)n1 | 69.7 | 0 | 0 | 27.6 | 0 | 0
Cc1ccc(C(=O)Nc2ccc(C(F)(F)F)n(C)c2=O)cc1 | 87 | 0 | 0 | 45 | 0 | 0
N/C(=N\OC(=O)COc1cc(Cl)c(Cl)cc1Cl)c1ccccn1 | 90.6 | 0 | 0 | 39.5 | 0 | 0
O=C(COC(=O)c1cccs1)NCc1ccc2c(c1)OCO2 | 69 | 0 | 0 | 40 | 0 | 0
COC(=O)c1cc(Nc2cc(C)c3ccc(O)cc3n2)cc(C(=O)OC)c1 | 0 | 0 | 0 | 0 | 0 | 0
Cc1c(NC(=O)c2cccs2)cccc1NC(=O)c1cccs1 | 0 | 0 | 0 | 0 | 0 | -
Clc1ccccc1-c1nnc(-c2ccccc2CNc2ccc(Br)cc2)o1 | - | - | - | - | 0 | -
